This passage reports Potency and outcome results from PubChem BioAssay (Tox21).

Assay [1] in a line: qHTS assay for small molecule agonists of the p53 signaling pathway (AID 651631; calls by dose curve; further: nearly all actives have a fitted effect of over 15% in size). A digest of the protocol:
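Read-out is beta-lactamase FRET fluorescence measured 2 h after substrate addition at room temperature, in HCT-116 cells with a p53 response element-driven reporter exposed to compounds for 16 h at 37 °C.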
(In general: In qHTS, concentration-response curves come from the screen itself.)

Assay [2] can be described thus: qHTS assay for small molecules that induce genotoxicity in human embryonic kidney cells expressing luciferase-tagged ATAD5 (AID 651632). Further: nearly all actives have a fitted effect of over 15% in size. A digest of the protocol: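 Genotoxicity read-out via ATAD5-luciferase: HEK293T cells, 16 hr compound incubation at 37C, Amplite detection.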
A short description of assay [3]: qHTS assay for small molecule agonists of the p53 signaling pathway - cell viability (AID 651633; calls by dose curve;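 further: p53RE-bla HCT reporter cells with a stable beta-lactamase p53 reporter; nearly all actives have a fitted effect of over 30% in size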). A digest of the protocol: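 p53RE-bla cells were treated with compound for 16 hours at 37 C. Cytotoxicity was then measured as CellTiter-Glo luminescence after 30 min at room temperature.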
A short description of assay [4]: qHTS assay for small molecules that induce genotoxicity in human embryonic kidney cells expressing luciferase-tagged ATAD5 - cell viability (AID 651634; calls by dose curve; further: nearly all actives have a fitted effect of over 25% in size). A digest of the protocol:
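Live-cell protease activity (CellTiter-Fluor, fluorescence) indicates viability. HEK293T cells with luciferase-tagged ATAD5; 15.5 hr compound treatment at 37C.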

Assay [5] can be described thus: qHTS assay for small molecule disruptors of the mitochondrial membrane potential - cell viability (AID 720634; calls by dose curve;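 further: human HepG2 liver cancer cells; nearly all actives have a fitted effect of over 20% in size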). A digest of the protocol: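 Human hepatoma HepG2 cells were treated for 1 hr with test chemicals, then given m-MPI dye and CellTiter-Glo. Cell viability reflects luminescence proportional to cellular ATP.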
Assay [6] in a line: qHTS assay for small molecule disruptors of the mitochondrial membrane potential (AID 720635). Further: potency means the concentration at half of the fitted maximal effect. A digest of the protocol:
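HepG2 cells exposed to compound 1 hr at 37C, then Mito-MPS dye 30 min. Ratio read of aggregate (540/590 nm) versus monomer (490/535 nm) fluorescence.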

The nature of assay [7]: qHTS assay to test for compound auto fluorescence at 590 nm (red) in HepG2 cells (AID 720674). A digest of the protocol: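 HepG2 cells, 2,000 per well in MEM with 10% FBS, attached overnight at 37 C, then got 23 nL compound or DMSO. After 1 hr at 37 C, 5% CO2, red fluorescence was read at 540/590 nm against Rose Bengal sodium as reference.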
Assay [8] is described as follows: qHTS assay to test for compound auto fluorescence at 535 nm (green) in HepG2 cells (AID 720675).
A short description of assay [9]: qHTS assay to test for compound auto fluorescence at 460 nm (blue) in HEK293 cells (AID 720678). A digest of the protocol: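 Cells were seeded and left to adhere for 4-5 hr at 37C. Compounds were then pin-transferred. After an overnight incubation at 37C under 5% CO2, intrinsic fluorescence at 405/460 nm was measured and referenced to triamterene.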
The nature of assay [10]: qHTS assay to test for compound auto fluorescence at 590 nm (red) in HEK293 cells (AID 720679). A digest of the protocol:
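Each well held 2,000 HEK293 cells in medium containing 10% dialyzed FBS. Following 4-5 hr attachment at 37C, 23 nL test compound or DMSO was added; plates sat overnight, and red fluorescence (540/590nm) was recorded.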

The nature of assay [11]: qHTS assay to test for compound auto fluorescence at 535 nm (green) in HEK293 cells (AID 720680).
The nature of assay [12]: qHTS assay to test for compound auto fluorescence at 460 nm (blue) in HEK293 cell free culture (AID 720681). A digest of the protocol: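 Compounds were added to cell-free DMEM with 10% FBS and fluorescence read directly. The blue channel used 405 nm excitation and 460 nm emission, with triamterene as the reference fluorophore.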
Assay [13] in a line: qHTS assay to test for compound auto fluorescence at 535 nm (green) in HEK293 cell free culture (AID 720682). A digest of the protocol: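 Fluorescein serves as the green reference fluorophore; each compound's intrinsic emission at 535 nm (excitation 485 nm) is reported as an equivalent amount of that dye, measured in serum-containing DMEM without cells.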
Assay [14] in a line: qHTS assay to test for compound auto fluorescence at 590 nm (red) in HEK293 cell free culture (AID 720683). A digest of the protocol:
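Cell-free wells of DMEM with 10% FBS received compound, and intrinsic fluorescence was read at excitation/emission 540/590 nm. Values expressed as equivalence to Rose Bengal sodium.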

A short description of assay [15]: qHTS assay to test for compound auto fluorescence at 590 nm (red) in HepG2 cell free culture (AID 720684). A digest of the protocol:
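Compound was pinned into wells holding MEM with 10% FBS and no cells, and red fluorescence was read at Ex/Em 540/590 nm. Signal is expressed as auto fluorescence equivalency relative to Rose Bengal sodium.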

Assay [16] can be described thus: qHTS assay to test for compound auto fluorescence at 460 nm (blue) in HepG2 cell free culture (AID 720685). A digest of the protocol: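 Compound (23 nL) or DMSO pinned into cell-free MEM with 10% FBS; blue fluorescence read at 405/460 nm excitation/emission, expressed as auto-fluorescence equivalency to triamterene.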
Assay [17] in a line: qHTS assay to test for compound auto fluorescence at 535 nm (green) in HepG2 cell free culture (AID 720686).
Assay [18] is described as follows: qHTS assay to test for compound auto fluorescence at 460 nm (blue) in HepG2 cells (AID 720687). A digest of the protocol:
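HepG2 cells in MEM with 10% FBS, attached overnight at 37 C, were exposed to compound or DMSO for 1 hr at 37 C, 5% CO2. Blue fluorescence was read at 405/460 nm, with triamterene as reference fluorophore.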

The target of assay [19] is Glucocorticoid receptor (Homo sapiens) (UniProt P04150). Nature of the assay: qHTS assay to identify small molecule agonists of the glucocorticoid receptor (GR) signaling pathway (AID 720691; active means well fitted activation curve with a large enough effect in the signal ratio in the repeat runs, not every such curve was filed as active; the % refers to the signal ratio). Conditions: GR-bla HeLa, beta-lactamase reporter ratio, 18 h; activation: at 62.4 µM (top of the series). A digest of the protocol:
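Beta-lactamase reporter activity, read as fluorescence intensity, was measured in GR-bla HeLa cells exposed to compounds for 18 h at 37 C and then loaded with LiveBLAzer B/G FRET substrate for 2 h at room temperature.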

The target is the same in assay [20]. Nature of the assay: qHTS assay to identify small molecule antagonists of the glucocorticoid receptor (GR) signaling pathway (AID 720692; active means well fitted inhibition curve with a large enough effect in the signal ratio in the repeat runs, not every such curve was filed as active; the % refers to the signal ratio). A digest of the protocol: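 Fluorescence from cleaved LiveBLAzer B/G FRET substrate reports GRE-driven beta-lactamase in HeLa cells; compounds are tested against 5 nM dexamethasone (final) over 18 h at 37 C, substrate incubation 2 h at room temperature.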

Unmarked numbers belong to inactive results. Records with an inconclusive call do not appear. The source made the active and inactive calls. Unless noted, the call rests on the fitted dose curve; in most records, active means well fitted curve in the direction sought with a large enough effect in the repeat runs; inconclusive means weak or mixed curves; inactive means no such curve, though single readings can be large; an effect the other way counts as inactive or inconclusive.

Chain of Glucocorticoid receptor (Homo sapiens) (P04150 whole entry, looked up): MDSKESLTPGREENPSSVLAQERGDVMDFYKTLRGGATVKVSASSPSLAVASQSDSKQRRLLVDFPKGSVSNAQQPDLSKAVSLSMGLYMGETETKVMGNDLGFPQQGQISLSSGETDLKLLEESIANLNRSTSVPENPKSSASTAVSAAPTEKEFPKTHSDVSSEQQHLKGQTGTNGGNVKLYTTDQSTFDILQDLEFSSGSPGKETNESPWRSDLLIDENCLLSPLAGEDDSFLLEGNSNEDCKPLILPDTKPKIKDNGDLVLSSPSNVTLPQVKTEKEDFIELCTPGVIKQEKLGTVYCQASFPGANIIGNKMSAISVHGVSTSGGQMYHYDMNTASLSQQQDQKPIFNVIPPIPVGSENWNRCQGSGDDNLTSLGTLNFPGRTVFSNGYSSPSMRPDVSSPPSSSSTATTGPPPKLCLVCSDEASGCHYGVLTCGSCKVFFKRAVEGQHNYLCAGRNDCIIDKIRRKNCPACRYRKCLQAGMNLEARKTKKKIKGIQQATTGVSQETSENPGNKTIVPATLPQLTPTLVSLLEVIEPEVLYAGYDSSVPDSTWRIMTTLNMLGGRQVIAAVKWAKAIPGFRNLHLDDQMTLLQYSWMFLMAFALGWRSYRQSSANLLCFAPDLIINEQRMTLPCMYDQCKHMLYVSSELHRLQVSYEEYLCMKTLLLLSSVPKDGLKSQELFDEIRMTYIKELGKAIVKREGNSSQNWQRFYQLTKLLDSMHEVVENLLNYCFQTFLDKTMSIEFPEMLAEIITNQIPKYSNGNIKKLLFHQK

Turning to `CC/C=C\C/C=C\C/C=C\C/C=C\C/C=C\CCCC(=O)O`, the Potency entry in [1], in assay [2], in [3], in assay [4], in assay [5] and in assay [6] was “inactive” throughout. Further, the Potency entry in assay [8], in assay [9], in assay [12], in assay [16], in [17] and in [18] was “inactive” each time. Moreover, in [19], the Potency entry was “inactive”. In addition, the result in assay [7], in assay [10], in assay [11], in assay [13], in assay [14] and in [15] was inactive.
Regarding `O=C(O)c1cc(=O)c2c3nc4ccccc4oc-3cc(=O)c2[nH]1`, the Potency entry in assay [1], in assay [2], in [3], in assay [4], in [5] and in assay [8] was “inactive” each time. The Potency result in assay [9], in assay [12], in [16], in assay [17], in assay [18] and in assay [19] was “inactive” in each case. Further, the Potency in [6] was 21.1 µM (active). In addition, the molecule was called inactive in assay [7], in [10], in [11], in assay [13], in assay [14] and in [15].
`CCCOC(=O)c1ccccc1O`: the Potency result in assay [1], in [2], in assay [3], in assay [4], in assay [5] and in assay [6] was “inactive” throughout. Besides, the Potency entry in assay [8], in assay [9], in assay [12], in [16], in [17] and in assay [18] was “inactive” in each case. In addition, the Potency result in assay [19] was “inactive”. Besides, the molecule was called inactive in [7], in assay [10], in assay [11], in assay [13], in assay [14] and in [15].
On to `CCC[C@@H]1C[C@@H](C(=O)N[C@@H]([C@H]2O[C@H](SC)[C@H](OP(=O)(O)O)[C@@H](O)[C@H]2O)[C@H](C)Cl)N(C)C1`, for which the Potency entry in assay [1], in [2], in assay [3], in assay [4], in assay [5] and in assay [6] was “inactive” each time. Moreover, the Potency entry in assay [8], in assay [9], in [12], in [16], in assay [17] and in assay [18] was “inactive” throughout. The Potency result in [19] and in [20] was “inactive” throughout. The call in assay [7], in assay [10], in [11], in assay [13], in [14] and in [15] was inactive.
For `CO/N=C(\C(=O)N[C@@H]1C(=O)N2C(C(=O)O)=C(CSc3cnns3)CS[C@H]12)c1csc(N)n1`, the Potency entry in assay [1], in assay [2], in assay [3], in [4], in assay [5] and in assay [6] was “inactive” in each case. The Potency result in [8], in assay [9], in [12], in assay [16], in [17] and in assay [18] was “inactive” throughout. The Potency entry in assay [19] and in [20] was “inactive” in each case. Further, the molecule was classed as inactive in assay [7], in assay [10], in [11], in [13], in assay [14] and in assay [15].
`CCC(=O)OC(OP(=O)(CCCCc1ccccc1)CC(=O)N1C[C@H](C2CCCCC2)C[C@H]1C(=O)O)C(C)C` (stereo partly specified): the Potency result in [1], in assay [2], in [3], in assay [4], in assay [5] and in [6] was “inactive” each time. Also, the Potency result in assay [8], in [9], in assay [12], in assay [16], in [17] and in assay [18] was “inactive” each time. In addition, the Potency result in assay [19] was “inactive”. For the same molecule, the molecule was called inactive in assay [7], in assay [10], in [11], in assay [13], in [14] and in assay [15].
On to `O=C(CCCN1CCN2CCCC2C1)c1ccc(F)cc1` (stereo unspecified), for which the Potency entry in [1], in [2], in [3], in assay [4], in [5] and in assay [6] was “inactive” throughout. Further, the Potency entry in assay [8], in [9], in [12], in assay [16], in assay [17] and in assay [18] was “inactive” each time. The Potency result in assay [19] and in [20] was “inactive” in each case. Also, the call in assay [7], in assay [10], in assay [11], in assay [13], in [14] and in assay [15] was inactive.
